The values that follow come from PubChem BioAssay AID2315 (National Center for Advancing Translational Sciences (NCATS), 2010).

A word on the inhibition: it is the change of the read-out against control, counted positive when it falls.

The campaign covered roughly 290,000 compounds. About 27,000 (9.3%) were called active. The sample holds actives, similar compounds and a random draw of the others, so the mix is not that of the screen. Unmarked numbers belong to inactive results. Rule as the data show it: active = inhibition mostly above about 28% (no sharp cut-off); inactive = mostly below about 43%.

The experiment in a line: A qHTS for Small Molecule Inhibitors of Shiga Toxin. Also: 0% is about no effect. Particulars: Vero cells, Shiga toxin protein synthesis inhibition reporter; at 38.7 µM, hits give high values. On the technique in general: Quantitative high-throughput screening tests each substance at several concentrations.
Turning to `O=C(Nc1nnc(SCc2c(Cl)cccc2Cl)s1)C1CCCO1` (stereo not drawn), the inhibition is 86.4%. The same measure for `CCOc1ccc(Nc2nc(Cl)nc(N3CCN(c4ccc(OC)cc4)CC3)n2)cc1`: -1.73%; for `COc1ccc(Nc2nc(NCc3ccco3)nc(N/N=C/c3ccccc3Cl)n2)cc1`: 7.02%.

For the compound `Cc1nn(-c2ccccc2)c(C)c1/C=C/C(=O)OC(C)C(N)=O` (stereo not drawn), the inhibition was -6.62%. The same measure for `COc1ccc(CCNC(=O)CN2C(=O)CCSc3ccccc32)c(OC)c1`: -7.21%; for `COc1ccc2cc(CCl)c(Cl)nc2c1`: 14.8%; for `Cc1cc(C(=O)NCCCc2ccccc2)no1`: 35.8% (active). As for `CC1(C)C(C=C(Cl)Cl)C1C(=O)NC(O)C(=O)c1ccccc1` (stereo not drawn), the inhibition is -9.33%.

As to `CC(=O)C(C)n1cnc2scc(-c3ccc(C)cc3)c2c1=O` (stereo not drawn), the inhibition is -5.64%. For `O=S(=O)(Cc1cc(Cl)nc(-c2cccnc2)n1)c1ccccc1` the value was 40.3%; for `CN(C)CCN(C(=O)C1=COCCO1)c1nc2ccc(Cl)cc2s1`, 128% (active).

Consider `CCOC(=O)C1(Cc2cccc(OC)c2)CCCN(S(=O)(=O)c2cccnc2)C1` (stereo not drawn), for which the inhibition was -9.17%. The same measure for `COc1ccc2c(c1OC)C(=O)c1ccccc1C2=O`: 16.6%; for `Cc1ccc(C(=O)COc2cccc(NC(=O)c3ccco3)c2)cc1`: 14.8%; for `CN1CCN(c2ccccc2NC(=O)COc2ccc(C3CCCCC3)cc2)CC1`: 16.9%. The same measure for `CC(C)c1ccc(S(=O)(=O)NC2CCCC2)cc1`: -8.49%; for `Cc1ccc(C)c(S(=O)(=O)Nc2cccc(-n3cnnn3)c2)c1`: 23.9%; for `COc1ccc(C(=O)Nc2nc(-c3ccc(OC)cc3)c(-c3ccc([N+](=O)[O-])cc3)s2)cc1`: -3.81%. For the compound `Clc1nc(NC2CCCC2)nc(N2CCOCC2)n1`, the inhibition was 5.65%. For the compound `CC(C)c1ccc(NC(=O)NC2CCCCC2)cc1`, the inhibition is 107% (active). `O=C(Nc1ccc(S(=O)(=O)Nc2ncccn2)cc1)C12CC3CC(CC(C3)C1)C2`: the inhibition is 17.2%.

For `N#Cc1c(Cl)nc(-c2cccnc2)nc1-c1ccccc1`, the inhibition is -3.23%. The same measure for `NC(=O)c1c(Nc2nc3c(F)cccc3s2)sc2c1CCCC2`: 13.4%; for `CCC(=O)N1CCN(c2ccccc2NC(=O)COc2cccc(C)c2C)CC1`: -4.98%. For the compound `CCn1cc(C(=O)NCC(=O)NC(C)(C)CO)c(=O)c2cc3c(cc21)OCO3`, the inhibition was -1.71%. As for `COC(=O)c1ccc(NC(=O)Nc2ccc(C)cc2)cc1`, the inhibition was 46% (active). Take `COc1ccc(Cc2nnc(SCC(=O)Nc3ccc(C)c(C)c3)o2)cc1OC`: the inhibition was -3.66%. Consider `CC(=O)O[C@H]1c2ccccc2-c2ccccc2[C@@H]1OC(C)=O`, for which the inhibition is -4.45%. The same measure for `Cc1ccccc1NC(=O)CCOc1ccccc1`: 58% (active).

For the compound `CC(=O)c1ccc(NC(=O)c2ccc3c(Cl)c4c(nc3c2)CCCC4)cc1`, the inhibition was -8.45%. Turning to `COc1ccc(NC(=O)C2CCC(CNS(=O)(=O)c3csc(C(N)=O)c3)CC2)cc1OC` (stereo not drawn), the inhibition was -12.8%. For `O=C(Nc1cccc(Cl)c1)Nc1nnc(-c2ccccc2)o1`, the inhibition is -12.3%. The same measure for `COC(C(=O)Nc1ccc(C(C)=O)cc1)c1ccccc1` (stereo not drawn): 10.3%; for `COC(=O)Cn1cnc2scc(-c3ccc(C)c(C)c3)c2c1=O`: -16.4%; for `CNC(=S)N1N=C(c2ccccc2)CC1c1ccc(Br)cc1` (stereo not drawn): 34.3% (active). The same measure for `COc1ccc(NC(=O)Nc2cccc3cccnc23)cc1`: 79.2% (active). On to `CN(c1ccccc1)S(=O)(=O)c1ccc2[nH]c(=O)[nH]c2c1`, for which the inhibition was 21.5%.

Turning to `O=c1cc(-c2ccc(O)cc2)oc2c(-c3cc(-c4cc(=O)c5c(O)cc(O)cc5o4)ccc3O)c(O)ccc12`, the inhibition is -1.7%. The same measure for `O=C(N[C@@H](Cc1ccccc1)C(=O)OCc1ccccc1)c1nc[nH]c1C(=O)N[C@@H](Cc1ccccc1)C(=O)OCc1ccccc1`: -7.22%; for `C/C(=N\N1CCN(Cc2ccc(C)cc2)CC1)c1ccco1`: 31.8% (active).

On to `O=[N+]([O-])c1cccc(Nc2c3ccccc3nc3ccccc23)c1`, for which the inhibition was -12.3%.

Take `COc1cccc(-c2nc3cc(C)ccc3o2)c1`: the inhibition was 65% (active).

For the compound `CCOCCCN1C(=O)C2C(C(=O)Nc3ccc(OCC)cc3)C3C=CC2(O3)C1C(=O)NC1CCCCC1` (stereo not drawn), the inhibition was -6.78%. The same measure for `CCNC(=O)N1CCCC(C(=O)c2ccc(-c3ccccc3)cc2)C1` (stereo not drawn): 36.1% (active); for `CCOc1ccc(OCCSc2nc3ccccc3n2CC(=O)O)cc1`: 1.74%; for `COC(=O)c1cc(NC(=O)c2ccco2)ccc1N1CCOCC1`: -9.27%. For the compound `Cc1csc(SCC(=O)Nc2sccc2C#N)n1`, the inhibition is 34%. The same measure for `CC(C)(C)c1ccc(CN2C(=O)c3ccccc3S2(=O)=O)cc1`: 32.5%; for `CCOC(=O)c1c(-c2ccccc2)oc2ccc(OCC(N)=O)cc12`: -3.18%. In the case of `Cc1nc2cc3c(cc2s1)OCO3`, the inhibition is 13.4%. With `COc1ccccc1CNC(=O)c1ccc(CS(=O)(=O)c2ccccc2)o1`, the inhibition is 2.09%. The same measure for `Cc1c(/C=N\NC(=O)c2cc3ccccc3o2)c2ccccc2n1C`: 33.2%. For `CC(=O)Nc1cccc(-c2nc3ccccc3s2)c1C` the value was 60.4% (active); for `O=C(Nc1ccccc1)C1CCN(C(=O)c2ccc(Br)cc2)CC1`, 6.29%. On to `COc1ccc(NC(=O)c2cc([N+](=O)[O-])ccc2NC(=O)CNC2CCCCC2C)c(OC)c1` (stereo not drawn), for which the inhibition is 7.27%. The same measure for `COc1ccc(N2CCN(C(=O)CSc3nnc4ncccn34)CC2)cc1`: -8.3%; for `Cc1ccc(-c2csc(NC(=O)Cn3[nH]c(=O)c4ccccc4c3=O)n2)cc1`: 42.6%. The same measure for `COc1cccc(NC(=O)CN(C)C(=O)Cc2ccc(Cl)cc2Cl)c1`: -4.77%.

For the compound `COc1ccccc1CNC(=O)C1CCN(S(=O)(=O)c2ccc3c(c2)OCCO3)CC1`, the inhibition is -11.4%. The same measure for `COC(=O)c1ccc(NCC(=O)N2CCCCCC2)cc1`: 110% (active); for `CN1/C(=c2/s/c(=C3/C(=O)N(c4ccccc4)NC3=Nc3ccccc3)n(C)c2=O)C(C)(C)c2ccccc21`: -12.9%. Consider `O=C(Nc1ccc2c(c1)OCCO2)c1cnccn1`, for which the inhibition is 42.2%. For `CCN(CC)c1ccc(/C=N/NC(=O)CNC(=O)c2cccs2)cc1` the value was 42.1% (active).
